# Data as given in PubChem BioAssay (NCATS).
# Results filed as inconclusive are left out. Where a call stands in place of a potency, no number is given. A number with no mark means an inactive call. Active and inactive are the calls of the source. Unless noted, calls follow the shape of the dose curve; as a rule, active = well fitted curve in the direction sought with a large enough effect; inconclusive = small, poorly fitted or top-dose-only effect, or another doubt; inactive = no such curve, though single readings can be large; an effect the other way counts as inactive or inconclusive.
# What was measured:
# [1] = P-glycoprotein substrates identified in KB-3-1 adenocarcinoma cell line, qHTS therapeutic library screen (AID 1346986); also: nearly all actives have a fitted effect of over 60% in size
# Method in brief: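 In 1536-well format, 500 cells/well received pinned compound titrations and were incubated 72 h, 5% CO2. Viability was read by CellTiter-Glo; cytotoxic if AC50 < 10 uM and efficacy >50%.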
# [2] = P-glycoprotein substrates identified in KB-8-5-11 adenocarcinoma cell line, qHTS therapeutic library screen (AID 1346987); also: series mostly up to about 44 µM; nearly all actives have a fitted effect of over 65% in size
# Method in brief: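 Luminescence from CellTiter-Glo, read 5 min after addition, quantified survival of KB-8-5-11 (P-gp-overexpressing) cells exposed to compounds for 72 h. AC50 was derived from concentration-response curves.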
# [3] = qHTS assay to identify small molecule inhibitors of chordoma cells - UCH-2 (AID 1259356); also: series mostly up to about 46 µM
# [4] = Natriuretic polypeptide receptor (hNpr1) antagonism - Pilot counterscreen GloSensor control cell line (AID 1347045; calls by dose curve; also: series mostly up to about 38 µM)
# Method in brief: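 Cells were first seeded and incubated overnight at 37C, then loaded with 2% GloSensor substrate for 2 h. Compounds were added for 30 min at room temperature, followed by a baseline read, 50 uM SNP and a final read after 20 min.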
# [5] = target: Atrial natriuretic peptide receptor 1 (Homo sapiens) (UniProt P16066); assay: Natriuretic polypeptide receptor (hNpr1) antagonism - Pilot screen (AID 1347049; calls by dose curve;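 also: agonist-evoked cGMP luminescence read 20 min after hNppA addition; series mostly up to about 58 µM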)
# Method in brief: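 cGMP-sensor HEK293/hNpr1 cells, 1500/well, plated overnight at 37C. 2% GloSensor reagent, 2 h RT. Compound (23 nL pin transfer) 30 min RT, baseline luminescence pre-read. 0.1 nM hNppA, 20 min RT, post-read.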
# [6] = target: Atrial natriuretic peptide receptor 2 (Homo sapiens) (UniProt P20594); assay: Natriuretic polypeptide receptor (hNpr2) antagonism - Pilot subtype selectivity assay (AID 1347050; calls by dose curve)
# Method in brief: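 Luminescence from a genetically encoded cGMP luciferase biosensor in hNpr2-expressing HEK293 cells is read before and 20 min after adding 1 nM hNppC. Test compounds, in interplate 1:5 titrations, are added 30-50 min ahead of the agonist.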
# [7] = target: Tyrosine-protein phosphatase non-receptor type substrate 1 (Homo sapiens) + Leukocyte surface antigen CD47 (Homo sapiens) (UniProt P78324+Q08722); assay: CD47-SIRPalpha protein protein interaction - LANCE assay qHTS validation (AID 1347057; active = well fitted curve in the direction sought with a large enough effect in the signal ratio, with a control signal flat, not every such curve was filed as active; the % refers to the signal ratio; also: series mostly up to about 38 µM)
# Method in brief: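 Inhibition of soluble CD47/SIRPalpha ectodomain association by titrated compounds, measured as 665/615 nm time-resolved FRET ratio after sequential 30 min room-temperature incubations.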
# [8] = NS1 protein of Zika virus - qHTS assay to identify small molecule inhibitors in human HEK 293 cells (AID 1347053); also: series mostly up to about 46 µM; nearly all actives have a fitted effect of over 55% in size
# Method in brief: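 In this cell-based screen, HEK 293 cultures received compound for one hour before Zika MR766 at MOI = 0.5. NS1 was quantified 24 hours later by TR-FRET, normalized to virus-free wells and infected wells.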
# Sequence of Tyrosine-protein phosphatase non-receptor type substrate 1 (Homo sapiens) + Leukocyte surface antigen CD47 (Homo sapiens) (P78324 whole entry, looked up, the tested form may be a part): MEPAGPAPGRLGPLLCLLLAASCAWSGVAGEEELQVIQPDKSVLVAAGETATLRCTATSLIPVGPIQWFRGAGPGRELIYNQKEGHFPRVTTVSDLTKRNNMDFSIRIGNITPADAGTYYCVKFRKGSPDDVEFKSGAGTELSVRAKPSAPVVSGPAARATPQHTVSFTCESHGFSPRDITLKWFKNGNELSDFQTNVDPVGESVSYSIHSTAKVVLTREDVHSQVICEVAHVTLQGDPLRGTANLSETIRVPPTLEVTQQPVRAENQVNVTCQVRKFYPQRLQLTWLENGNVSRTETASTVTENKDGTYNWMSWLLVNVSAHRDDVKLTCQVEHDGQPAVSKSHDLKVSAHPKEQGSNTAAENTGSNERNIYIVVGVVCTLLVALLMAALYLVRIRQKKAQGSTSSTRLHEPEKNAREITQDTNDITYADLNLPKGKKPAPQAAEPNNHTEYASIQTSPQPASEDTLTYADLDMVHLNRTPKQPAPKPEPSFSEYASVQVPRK
# Sequence of Tyrosine-protein phosphatase non-receptor type substrate 1 (Homo sapiens) + Leukocyte surface antigen CD47 (Homo sapiens) (Q08722 whole entry, looked up, the tested form may be a part): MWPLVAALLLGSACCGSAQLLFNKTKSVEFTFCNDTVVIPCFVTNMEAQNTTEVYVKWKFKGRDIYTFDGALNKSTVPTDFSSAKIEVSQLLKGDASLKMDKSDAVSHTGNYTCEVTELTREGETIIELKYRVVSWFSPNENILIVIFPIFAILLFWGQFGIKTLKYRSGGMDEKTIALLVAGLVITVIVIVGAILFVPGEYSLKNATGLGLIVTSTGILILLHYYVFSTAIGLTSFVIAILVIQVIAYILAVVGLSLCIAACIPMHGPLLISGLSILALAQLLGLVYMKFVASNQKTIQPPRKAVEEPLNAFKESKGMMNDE
# Sequence of Atrial natriuretic peptide receptor 2 (Homo sapiens) (P20594 whole entry, looked up): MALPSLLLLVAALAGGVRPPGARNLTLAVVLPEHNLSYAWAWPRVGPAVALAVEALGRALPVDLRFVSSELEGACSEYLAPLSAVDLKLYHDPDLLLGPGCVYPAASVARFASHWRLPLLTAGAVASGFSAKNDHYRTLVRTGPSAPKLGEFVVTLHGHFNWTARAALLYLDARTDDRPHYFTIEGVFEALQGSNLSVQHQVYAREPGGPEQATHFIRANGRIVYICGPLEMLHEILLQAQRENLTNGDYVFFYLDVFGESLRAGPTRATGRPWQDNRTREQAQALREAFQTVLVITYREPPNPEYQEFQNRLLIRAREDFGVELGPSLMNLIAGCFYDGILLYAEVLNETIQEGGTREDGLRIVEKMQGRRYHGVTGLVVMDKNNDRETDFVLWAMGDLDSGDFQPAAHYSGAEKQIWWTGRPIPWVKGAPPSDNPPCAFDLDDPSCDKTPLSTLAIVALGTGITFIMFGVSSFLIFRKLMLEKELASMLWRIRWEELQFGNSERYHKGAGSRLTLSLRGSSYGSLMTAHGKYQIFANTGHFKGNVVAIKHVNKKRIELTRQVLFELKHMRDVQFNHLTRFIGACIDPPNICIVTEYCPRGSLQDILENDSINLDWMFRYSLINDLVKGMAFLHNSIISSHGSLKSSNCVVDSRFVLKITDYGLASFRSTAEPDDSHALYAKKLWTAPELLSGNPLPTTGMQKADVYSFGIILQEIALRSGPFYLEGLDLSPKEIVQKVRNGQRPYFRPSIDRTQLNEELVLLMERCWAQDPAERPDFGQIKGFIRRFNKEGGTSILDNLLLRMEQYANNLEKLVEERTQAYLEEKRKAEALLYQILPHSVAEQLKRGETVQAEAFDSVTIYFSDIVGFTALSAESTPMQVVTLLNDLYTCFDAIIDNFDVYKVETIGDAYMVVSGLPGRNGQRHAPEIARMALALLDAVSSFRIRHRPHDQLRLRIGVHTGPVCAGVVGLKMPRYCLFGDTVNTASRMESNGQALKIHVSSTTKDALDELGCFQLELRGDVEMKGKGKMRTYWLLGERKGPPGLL
# Sequence of Atrial natriuretic peptide receptor 1 (Homo sapiens) (P16066 whole entry, looked up): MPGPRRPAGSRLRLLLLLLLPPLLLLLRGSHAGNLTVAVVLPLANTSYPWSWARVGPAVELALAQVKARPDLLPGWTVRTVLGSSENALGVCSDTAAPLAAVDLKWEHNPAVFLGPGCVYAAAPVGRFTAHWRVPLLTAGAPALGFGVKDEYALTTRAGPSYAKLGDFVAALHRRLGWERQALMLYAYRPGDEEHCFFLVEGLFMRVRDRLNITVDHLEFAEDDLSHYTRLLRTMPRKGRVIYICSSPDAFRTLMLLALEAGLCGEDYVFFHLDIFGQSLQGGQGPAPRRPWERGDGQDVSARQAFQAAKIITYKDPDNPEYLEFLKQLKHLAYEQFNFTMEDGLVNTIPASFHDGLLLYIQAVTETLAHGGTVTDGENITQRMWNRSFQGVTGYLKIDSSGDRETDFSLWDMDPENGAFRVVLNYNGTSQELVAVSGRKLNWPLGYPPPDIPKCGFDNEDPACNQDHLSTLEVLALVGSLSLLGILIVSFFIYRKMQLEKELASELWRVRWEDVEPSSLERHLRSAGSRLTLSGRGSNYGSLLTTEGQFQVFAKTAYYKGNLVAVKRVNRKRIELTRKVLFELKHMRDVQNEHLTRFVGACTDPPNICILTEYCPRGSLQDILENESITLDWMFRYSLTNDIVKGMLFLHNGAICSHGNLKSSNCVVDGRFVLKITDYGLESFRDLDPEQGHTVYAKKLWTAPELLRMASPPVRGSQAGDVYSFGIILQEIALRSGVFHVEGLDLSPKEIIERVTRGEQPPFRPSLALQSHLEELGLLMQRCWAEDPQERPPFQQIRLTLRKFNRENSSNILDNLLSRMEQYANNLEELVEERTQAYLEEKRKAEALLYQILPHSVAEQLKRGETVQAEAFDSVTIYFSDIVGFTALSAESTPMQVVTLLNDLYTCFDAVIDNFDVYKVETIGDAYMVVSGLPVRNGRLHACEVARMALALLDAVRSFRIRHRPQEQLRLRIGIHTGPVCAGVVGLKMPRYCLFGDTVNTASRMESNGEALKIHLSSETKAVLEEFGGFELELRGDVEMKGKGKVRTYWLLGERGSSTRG
compound,measurement,setting,value
COC1=CC(=O)O[C@@H](CCc2ccccc2)C1,Potency,[1],inactive
same,Potency,[2],inactive
CCc1c(C(=O)C(N)=O)c2c(OCC(=O)OC)cccc2n1Cc1ccccc1,Potency,[1],inactive
same,Potency,[2],inactive
CC(Cc1ccccc1)NC=O (configuration not stated),Potency,[3],inactive
same,Potency,[2],inactive
C=C(C)[C@H]1O[C@H]2CC[C@@]3(C)[C@@](O)(CC[C@H]4[C@@H]5OC(C)(C)[C@H]6C[C@@H]7C(=C)Cc8c(Cl)cc9[nH]c(c5c9c8[C@@]76O)[C@@]43C)[C@]23O[C@@H]3[C@H]1O,Potency,[1],inactive
same,Potency,[2],inactive
CNc1ccc(C(=O)CC(O)CCC(C)C2OC(=O)CC(O)CC(=O)CC(O)CC(O)CC(O)CC(O)CC3(O)CC(O)C(C(=O)OC)C(CC(O[C@@H]4O[C@H](C)[C@@H](O)[C@H](N)[C@@H]4O)/C=C/C=C/C=C/C=C/C=C/C=C/C=C/C2C)O3)cc1 (some centres not stated),Potency,[3],inactive
same,Potency,[2],inactive
Oc1ccc2c3c1O[C@H]1[C@H](N(CCCl)CCCl)CC[C@@]4(O)[C@@H](C2)N(CC2CC2)CC[C@]314,outcome,[1],inactive [at 9.29 µM]
same,"activity change, negative = cytotoxicity",[2],0.87% [at 9.29 µM]
C/C=C(\C)C(=O)OC1CC2C(CC=C3CC(OC4CC(OC)C(OC5CC(OC)C(OC6OC(C)C(OC7OC(CO)C(O)C(O)C7O)C(OC)C6O)C(C)O5)C(C)O4)CCC32C)C2(O)CCC(C(C)=O)C12C (configuration not stated),outcome,[1],inactive [at 9.29 µM]
same,"activity change, negative = cytotoxicity",[2],9.6% [at 9.29 µM]
C/C(O)=C(\C#N)C(=O)Nc1cc(Br)ccc1Br,Potency,[4],inactive
same,Potency,[5],inactive
same,Potency,[6],inactive
CC12NC(Cc3ccccc31)c1ccccc12 (configuration not stated),Potency,[7],inactive
CC(N)c1cccc(Cl)c1Cl (configuration not stated),Potency,[4],inactive
same,Potency,[5],inactive
same,Potency,[6],inactive
same,outcome,[8],inactive
same,Potency,[7],inactive
NC(=O)c1cc(N2CC2)c([N+](=O)[O-])cc1[N+](=O)[O-],Potency,[4],inactive
same,Potency,[5],inactive
same,Potency,[6],inactive
same,outcome,[8],inactive
same,Potency,[7],inactive
Nc1cc2c(ncn2CCOCP(=O)(O)O)c(=O)[nH]1,outcome,[8],inactive
same,Potency,[7],inactive
C[C@H](N)Cc1cccc(C(F)(F)F)c1,Potency,[5],inactive
same,outcome,[8],inactive
same,Potency,[7],inactive
C[N+]1(C)CCc2cc3c(cc2[C@H]1[C@@H]1OC(=O)c2c1ccc1c2OCO1)OCO3,Potency,[5],inactive
same,Potency,[6],inactive
same,outcome,[8],inactive
same,Potency,[7],inactive
CCNC(=O)[C@H]1O[C@@H](n2cnc3c(N)ncnc32)[C@H](O)[C@@H]1O,Potency,[4],inactive
same,Potency,[5],inactive
same,Potency,[6],inactive
same,outcome,[8],inactive
same,Potency,[7],inactive
